This note sets out measurements from PubChem BioAssay (NCATS).

Test [1] is described as follows: Quantitative High-Throughput drug screen in 47 multiple myeloma cell lines against the NCATS MIPE library collection: MM1S_ATCC cell viability assay (AID 1918980). Note: nearly all actives have a fitted effect of over 45% in size. Put shortly: (§1)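 qHTS format: cells plated (500/well), pin-dosed with MIPE 4.0 compounds, kept 48 h at 37 °C. Readout was CellTiter-Glo luminescence, median RLU.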
A short description of test [2]: Quantitative High-Throughput drug screen in 47 multiple myeloma cell lines against the NCATS MIPE library collection: LP1_DSMZ cell viability assay (AID 1918982). Note: nearly all actives have a fitted effect of over 35% in size. Put shortly:
as §1

Test [3] in a line: Quantitative High-Throughput drug screen in 47 multiple myeloma cell lines against the NCATS MIPE library collection: KMS28PE_JCRB cell viability assay (AID 1918983). Note: nearly all actives have a fitted effect of over 35% in size. A digest of the protocol:
as §1

Test [4] can be described thus: Quantitative High-Throughput drug screen in 47 multiple myeloma cell lines against the NCATS MIPE library collection: L363_DSMZ cell viability assay (AID 1918984). Note: nearly all actives have a fitted effect of over 40% in size. Conditions: L363 myeloma viability, CellTiter-Glo ATP luminescence, 48 h; viability (% of control): at 45.8 µM (top of the series). Put shortly: as §1
A short description of test [5]: Quantitative High-Throughput drug screen in 47 multiple myeloma cell lines against the NCATS MIPE library collection: OCIMY5_PLB cell viability assay (AID 1918988). Note: nearly all actives have a fitted effect of over 65% in size. Put shortly: as §1
A short description of test [6]: Quantitative High-Throughput drug screen in 47 multiple myeloma cell lines against the NCATS MIPE library collection: OPM1_PLB cell viability assay (AID 1918989). Note: nearly all actives have a fitted effect of over 40% in size. Put shortly: as §1
Test [7] is described as follows: Quantitative High-Throughput drug screen in 47 multiple myeloma cell lines against the NCATS MIPE library collection: MM1R_ATCC cell viability assay (AID 1918981). Note: nearly all actives have a fitted effect of over 35% in size. A digest of the protocol:
as §1

Test [8] is described as follows: Quantitative High-Throughput drug screen in 47 multiple myeloma cell lines against the NCATS MIPE library collection: KMS34_JCRB cell viability assay (AID 1918985). Note: nearly all actives have a fitted effect of over 40% in size. A digest of the protocol: as §1
The nature of test [9]: Quantitative High-Throughput drug screen in 47 multiple myeloma cell lines against the NCATS MIPE library collection: OCIMY7_PLB cell viability assay (AID 1918987). Note: nearly all actives have a fitted effect of over 65% in size. The note with it: OCI-MY7 myeloma viability, CellTiter-Glo ATP, 48 h; viability (% of DMSO): at 45.8 µM (top of the series). A digest of the protocol: as §1

Inconclusive results are not listed. The source made the active and inactive calls. Calls come from the whole dose curve; as a rule, active = well fitted cell-killing curve with a large enough effect; inconclusive = small, poorly fitted or top-dose-only effect, or effect the other way; inactive = no such curve, though single readings can be large or run the other way.
Potency is the fitted concentration of half-maximal effect.

`Fc1ccc(CNc2ncnc3ccc(F)cc23)cc1`: the Potency was 14.8 µM (active) in [1]; 2.64 µM (active) in test [2]; 11.8 µM (active) in test [3]; 5.26 µM (active) in [4]; 16.6 µM (active) in test [5]; 16.6 µM (active) in test [6].
As for `CCOc1ccccc1N=Nc1c(C)[nH]n(-c2nc(-c3ccccc3)cs2)c1=O`, the results for the Potency in test [1], in [7] and in [5] were 13.2 µM (active), 3.32 µM (active) and 1.18 µM (active), respectively. Moreover, the Potency entry in test [8] and in test [6] was “inactive” each time.
Turning to `O=C(c1ccc(C=Cc2n[nH]c3ccccc23)cc1)N1CCNCC1`, the Potency in test [1] was 16.6 µM (active); in test [3], 6.62 µM (active); in [4], 3.72 µM (active); in [8], 10.5 µM (active); in test [9], 0.662 µM (active); in test [5] it was 14.8 µM (active). Further, the Potency in test [6] is 2.64 µM (active).
For `CCn1c(-c2nonc2N)nc2cncc(CNC3CCNCC3)c21`, the Potency is 14.8 µM (active) in [1], 18.7 µM (active) in [3] and 18.7 µM (active) in test [5]. Further, the Potency result in test [2] was “inactive”.
Consider `CC(=O)N1CCN(c2ccc(OCc3nn(C)c(C)c3-c3cccc4c(CCCOc5cc(C)c(Cl)c(C)c5)c(C(=O)O)n(Cc5cccnc5)c34)cc2)CC1`, for which the Potency in test [1] is 14.8 µM (active); in test [3], 20.9 µM (active); in test [4] it was 18.7 µM (active); in test [9], 0.833 µM (active); in test [5] it was 20.9 µM (active); in [6], 7.43 µM (active). The Potency entry in [2] is “inactive”.
For `O=C(Nc1cccc2c(=O)cc(-c3nn[nH]n3)oc12)c1ccc(OCCCCc2ccccc2)cc1`, the values for the Potency in test [1], in [7] and in [6] were 23.5 µM (active), 26.4 µM (active) and 18.7 µM (active), respectively.
Turning to `Nc1ncnc2c1c(-c1cccc(OCc3ccccc3)c1)cn2C1CC(CN2CCC2)C1` (stereo not drawn), the Potency in test [1] was 2.96 µM (active); in test [3], 3.32 µM (active); in test [4] it was 1.87 µM (active); in test [9], 0.296 µM (active); in test [5], 4.18 µM (active); in [6], 16.6 µM (active).
As for `Cc1cccc(-c2[nH]c(C(C)(C)C)nc2-c2ccc3c(c2)OCO3)n1`, the Potency in [1] is 16.6 µM (active); in test [3], 20.9 µM (active); in test [4], 2.35 µM (active); in [8] it was 18.7 µM (active); in test [9], 9.35 µM (active); in [5], 14.8 µM (active). Besides, the Potency in [6] is 1.87 µM (active).
In the case of `CN(C)CCN(Cc1ccc(Cl)cc1)c1ccccn1`, the Potency in [1] is 16.6 µM (active); in test [3], 5.9 µM (active); in test [9] it was 14.8 µM (active). Besides, the Potency result in test [2], in test [4] and in test [8] was “inactive” in each case.
With `CCCCC(C)(C)[C@H](O)C=C[C@H]1[C@H](O)CC(=O)[C@H]1CC=CCCCC(=O)O`, the Potency in [1] is 14.8 µM (active); in test [7], 18.7 µM (active); in [8], 5.9 µM (active); in test [6], 18.7 µM (active).
Consider `NC(=O)c1nnn(Cc2cc(Cl)c(C(=O)c3ccc(Cl)cc3)c(Cl)c2)c1N`, for which the Potency is 18.7 µM (active) in test [1], 18.7 µM (active) in test [7], 26.4 µM (active) in test [5] and 16.6 µM (active) in [6]. In test [4], the Potency result is “inactive”.
In the case of `CC(C)Oc1cc(Nc2nc(N[C@@H](C)c3ccc(F)cn3)ncc2Cl)[nH]n1`, the Potency is 23.5 µM (active) in test [1]; 26.4 µM (active) in [7]; 23.5 µM (active) in test [4]; 4.18 µM (active) in test [9]; 26.4 µM (active) in test [5]; 3.72 µM (active) in test [6].
Consider `C[C@]12CCC3=C4CCC(=O)C=C4CC[C@@H]3[C@H]1CC[C@@]2(O)CC#N`, for which the Potency result in test [1], in test [2] and in [3] was “inactive” each time.
Take `CC1CNc2c(cccc2S(=O)(=O)N[C@@H](CCCN=C(N)N)C(=O)N2CC[C@@H](C)C[C@@H]2C(=O)O)C1` (stereo partly drawn): the Potency in test [1] was 7.43 µM (active). For the same molecule, the Potency result in test [2], in [8] and in [9] was “inactive” in each case.
Regarding `COc1ccc(Cn2ccc3ccc(C(=O)NO)cc32)cc1`, the Potency was 16.6 µM (active) in [1] and 9.35 µM (active) in [9]. Also, the Potency entry in test [7] is “inactive”.
On to `COc1cc(N2CCN(C)CC2)ccc1Nc1nc(N)c(C(=O)c2c(Cl)cccc2Cl)s1`, for which the Potency was 20.9 µM (active) in test [1]; 14.8 µM (active) in [3]; 20.9 µM (active) in [4]; 18.7 µM (active) in [5]; 20.9 µM (active) in test [6].
With `CCNC(=O)c1noc(-c2cc(C(C)C)c(O)cc2O)c1-c1ccc(CN2CCOCC2)cc1`, the Potency in [1] is 0.0332 µM (active); in test [9], 0.0469 µM (active); in [6] it was 0.0833 µM (active).
For the molecule `C#C[C@]1(O)CC[C@H]2[C@H]3CCc4cc(OC)ccc4[C@H]3CC[C@@]21C`, the Potency in test [1] is 20.9 µM (active); in test [6], 16.6 µM (active). The Potency entry in test [3] and in test [4] was “inactive” in each case.
As for `O=C(C=Cc1ccc(O)cc1)c1ccc(O)cc1O`, the Potency in test [1] was 23.5 µM (active); in test [3] it was 23.5 µM (active); in test [9] it was 4.69 µM (active); in [5] it was 14.8 µM (active); in test [6], 20.9 µM (active).
